Experimental data reported in ChEMBL document CHEMBL3988442, “University of Dundee, Small-Polar-MMV Screening Library” (2021).
The campaign covered roughly 48,000 compounds. About 13,000 (27%) showed an effect of 50% or more. Some of the results follow.

What follows are compounds tested on Wolbachia pipientis (assay: Anti-Wolbachia Cell-Based Screen). Details: 5 µM.
Format: functional
Parameters: scale not given: in the data most compounds retested in dose-response had high values

SMILES | Percent Effect
CCOC1CCCN(C(=O)Nc2cnn(CC(F)F)c2)C1 (stereo not drawn) | 6.944%
Cc1noc2ncc(S(=O)(=O)Nc3cc(CC(C)(C)C)[nH]n3)cc12 | -3.68%
COc1cc(CNC(=O)Nc2nncs2)ccc1O | -8.608%
CN(C)C(=O)c1cccn1-c1ccc2c(c1)OCCO2 | 99.12%
O=C(N[C@H]1CN(C2CCOCC2)C[C@@H]1C1CC1)c1cc(O)no1 | 17.55%
CC(C(N)=O)S(=O)(=O)Cc1cc(Cl)c2c(c1)OCO2 (stereo not drawn) | -4.736%
COc1ccc(OC)c(CNC2CCCN(c3cccnn3)C2)c1 (stereo not drawn) | -14.68%
CCC(CO)N(Cc1ccccn1)C(=O)c1cccc(C#N)c1 (stereo not drawn) | -13.95%
Cl.O=C(C1CC1)N1CCc2ccccc2C12CCNCC2 | 85.13%
CC(C)CN1CCN(C(=O)NCc2cccnc2-n2cccn2)CC1 | 4.797%
Cc1[nH]ccc1C(=O)N1CCC2(CC1)c1nc[nH]c1CCN2S(C)(=O)=O | -18.24%
COCC(=O)N1CCN(Cc2cc(-c3ccncc3)nn2C)CC1 | 92.41%
COCCN1CCN(C(=O)c2ccc(COC)o2)[C@H]2CS(=O)(=O)C[C@H]21 | 7.213%
CC(=O)N1CCCN(C(=O)c2cnn(C(C)(C)C)c2C)CC1 | 120.5%
CCCc1nc(CN2CCN(C(C)c3nc(C4CC4)no3)CC2)no1 (stereo not drawn) | 124.6%
Fc1ccc(CNCCn2cccn2)cc1F | -6.914%
CCN(Cc1cc(Br)ccc1F)C(=O)C(C)NC(N)=O (stereo not drawn) | -3.713%
CC(NC(=O)CCC1CCCCC1)c1nnc2n1CCC2 (stereo not drawn) | 97.89%
CC(C)Oc1ncnc2c1CCN(c1cc(C(F)(F)F)ncn1)CC2 | -5.603%
CCN1CCCC(NC(=O)c2ccc(C)[nH]c2=O)C1 (stereo not drawn) | 104.5%
CC(C)c1noc(CCCC(=O)NC2CCS(=O)(=O)C2)n1 (stereo not drawn) | 7.76%
Cc1nnc([C@@H]2C[C@H]3CN(C(=O)C4CC4)C[C@H]3O2)[nH]1 | -12.1%
COC(=O)c1ccccc1NS(=O)(=O)c1c(C)nn(C)c1C | 21.66%
Cn1c(=O)ccn(CC(=O)Nc2cccnc2)c1=O | 18.35%
COCCN(C)C(=O)Nc1ccc2c(ccn2CC(=O)N(C)C)c1 | 5.654%
COc1cc(F)c(S(=O)(=O)NCc2ccnc(N(C)C)n2)cc1OC | 0.6803%
Cc1ccc(C(=O)Nc2cnn(CC(=O)NC3CCCC3)c2)c(=O)[nH]1 | -2.747%
COc1cc(C(=O)NCCc2ccc(Cl)cc2)on1 | -4.303%
